# Screening results from PubChem.
# Hits are enriched below; roughly 4% of the tested compounds scored in any of these assays.
# D1 ag: activates the human D1 dopamine receptor | P21728 | HEK293 T-REx D1 cells, calcium flux, agonist mode | activation, % at 2 µM | actives 1% (n = 360,000); also: 0% is about no effect
# Target sequence (P21728 whole entry, looked up): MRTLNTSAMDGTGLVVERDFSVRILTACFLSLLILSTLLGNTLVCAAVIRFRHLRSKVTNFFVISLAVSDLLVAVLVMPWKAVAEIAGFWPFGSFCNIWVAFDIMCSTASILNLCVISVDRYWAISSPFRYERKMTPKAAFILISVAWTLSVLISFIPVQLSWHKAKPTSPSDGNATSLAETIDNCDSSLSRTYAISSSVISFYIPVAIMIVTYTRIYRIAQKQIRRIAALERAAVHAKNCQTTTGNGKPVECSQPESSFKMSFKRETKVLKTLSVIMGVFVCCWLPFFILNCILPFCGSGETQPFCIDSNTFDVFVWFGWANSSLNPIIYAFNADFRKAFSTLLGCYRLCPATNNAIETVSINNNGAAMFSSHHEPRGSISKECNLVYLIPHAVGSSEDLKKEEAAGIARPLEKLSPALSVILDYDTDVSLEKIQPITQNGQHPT
#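 Inducible HEK293 T-REx D1 cells, force-coupled to calcium signalling, were plated at 4000 cells/well with tetracycline and held overnight at 30 C. After no-wash calcium dye loading, compound-evoked calcium rise over 180 s flagged agonists.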
# D1 PAM: human D1 dopamine receptor positive modulation; potentiation, % at 10 µM; HEK293 TREx D1 cells, calcium flux, dopamine EC20 potentiation; P21728; actives 0.036% (n = 360,000); AID 504651; in the data active = potentiation above about 30%; also: 0% is about no effect
# TRHR ag: activates the human TRH receptor. actives 0.18% (n = 360,000). TRHR cells, calcium flux fluo-8, FDSS agonist mode. activation, % at 2 µM. P34981; also: 0% is about no effect
#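 In this calcium-flux screen, cells bearing human TRHR are dye-loaded with fluo-8, baselined for 10 cycles, then exposed to library compounds; positive kinetic calcium responses during the agonist phase mark hits, with TRH as control.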
# GRP78 ERSR act: inducers of ER stress response in human glioma cells; AID 602332; actives 0.02% (n = 420,000); Potency, µM, without a hit: at the highest dose activation, usual class: activators; U87-MG GRP78 promoter luciferase reporter, 16 h; active = well fitted activation curve with a large enough effect; also: potency is read from the fitted curve at half-maximal effect; series mostly up to about 76 µM; % of control where 0% means no effect; nearly all actives have a fitted effect of over 35% in size
#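 ERSR induction read as luciferase luminescence (Bright-Glo, 10 min at room temperature) in stably transfected human U87-MG glioma cells exposed to compounds for 16 h, using GRP78 as sensor.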
# D1 antagonist: blocks dopamine activation of the human D1 receptor | HEK293 TREx D1 cells, calcium flux, dopamine EC80; stronger effect = lower value | activity change, negative = inhibition, % at 10 µM | actives 3.2% (n = 360,000); in the data active = activity change below about -30%; also: % is scaled to controls: 0 for no effect and ±100 for the full control effect
#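 Kinetic fluorescence of a calcium dye serves as the read-out. D1-expressing Hek293 Trex cells, induced overnight at 30 C, are exposed to compound for 180 s before an EC80 dopamine addition, then read 180 s further.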
# TRHR PAM: TRH receptor (human) allosteric enhancement; P34981; TRHR cells, fluo-8 calcium fluorescence, EC20 TRH enhancement; enhancement, % at 2 µM; actives 0.66% (n = 360,000); AID 493056; in the data active = enhancement above about 30%; also: 0% is about no effect
#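 Enhancer read-out: after compound pinning and an initial kinetic agonist-mode read, an EC20 of TRH (10 nM final) was injected and fluo-8 calcium signal (Ex 480/Em 530) followed at 1 s/cycle for 100 cycles in TRHR-expressing cells.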
# An asterisk follows results filed as active; . = no result shown. Rule as the data show it, unless noted: active = activation above about 30%; inactive = the rest.
SMILES,D1 ag,D1 PAM,TRHR ag,GRP78 ERSR act,D1 antagonist,TRHR PAM
CCOc1ccccc1NC(=O)CCCc1ccc(OC)c(C)c1,7,-4,0,-1%,4,-1
O=C(NCCCN1CCN(c2cccc(Cl)c2)CC1)Nc1ccccc1C(F)(F)F,32*,-1,0,-1%,-55*,-4
O=C(Nc1ccccc1)c1ccc(CN2CCc3ccccc3C2)cc1,5,-3,0,5%,-9,-5
C/C(N)=C(/C#N)C(=O)COC(=O)c1ccc(C#N)cc1,4,-7,0,-2%,-44*,1
O=[N+]([O-])c1cc(/C=N\O)ccc1Oc1ccc(F)cc1,1,-4,-1,-3%,-53*,-19
Cc1ccc(Oc2ncccc2/C=N/OCc2ccc(Cl)c(Cl)c2)cc1,7,-3,1,2%,-3,-5
COc1ccc(F)cc1S(=O)(=O)N1CCCN(S(=O)(=O)c2cc(F)ccc2OC)CC1,9,0,1,1%,-30*,-4
COCCCNC(=O)c1ccc2c3c(onc13)-c1ccccc1C2=O,3,0,-4,-10%,18,7
CCOC(=O)CC(/C(C)=N\O)c1ccccc1 (configuration not stated),1,1,1,2%,-75*,1
Cc1nnc(NC(=O)c2cccc(NC(=O)C(C)C)c2)s1,3,1,0,-1%,-9,-6
Cc1ccc(S(=O)(=O)N2CCCOC2CNC(=O)C(=O)NCCc2c[nH]c3ccccc23)cc1 (configuration not stated),1,-13,-1,-2%,-36*,1
Cc1ccc(NC(=O)C2CCN(c3nn4c(=O)cc(C)nc4s3)CC2)cc1,-1,-3,-1,2%,-2,-4
COC(=O)c1cc(S(=O)(=O)Nc2nn(C)c3cccc(F)c23)oc1C,0,4,0,-1%,-40*,-4
O=C(Nc1nc(-c2ccc(F)cc2)cs1)c1cccc(N2C(=O)CCC2=O)c1,3,-8,0,-1%,-1,-4
O=C(Nc1ccccn1)c1ccc(Cl)c(S(=O)(=O)N2CCOCC2)c1,1,5,0,0%,2,-5
CCN(CC)c1ccc(/C=N/N2CCN(c3ccccc3OC)CC2)cc1,4,0,-1,0%,-11,-5
COc1cc(NC(=O)c2cccc(Br)c2)nc(OC)n1,4,-4,-3,5%,2,34*
Cc1ccc(S(=O)(=O)N2CCOCC2)cc1NC(=O)CSc1nnnn1C,3,2,4,-3%,-35*,0
Cc1ccc(C)c(N=Nc2ccc(O)c3ncccc23)c1,-1,-8,0,-8%,-71*,7
Cc1ccc(C)c(S(=O)(=O)c2nnn3c2nc(Nc2ccc(C)c(C)c2)c2sccc23)c1,1,-5,-1,-3%,-6,11
Cc1cccc(Cn2cc(S(=O)(=O)c3cccc(C)c3)c(=O)c3cc(F)c(N4CCOCC4)cc32)c1,1,-1,0,-3%,-11,2
CCCN(CCC)CC(O)Cn1cc(/C=C/C(=O)c2ccc(OCC)cc2)c2ccccc21 (configuration not stated),69*,0,4,-11%,-32*,-2
CCOC(=O)C1CCN(C(=O)Cn2nc(C)n3nc(-c4ccc(OC)cc4)cc3c2=O)CC1,4,-2,0,-2%,-4,8
Cc1cc2nc3c(=O)n(C4CCCCC4)c(=O)[nH]c3nc2cc1N,213*,-8,119*,6%,-24,16
COc1ccc(C(=O)CCC(=O)Nc2ccc(N3CCCCC3)cc2)cc1OC,2,-11,-1,-2%,-16,3
O=C(NC1CCCCC1)c1ccc(CSc2nc3cccnc3n2Cc2ccccc2)cc1,2,-1,0,-3%,-5,2
Cc1cc(C)c(S(=O)(=O)O)c(C)n1,2,3,0,-4%,-20,2
Cc1cc([N+](=O)[O-])nn1Cc1ccccc1F,.,.,.,1%,.,.
Cc1ccc2c(c1)C1CN(C)CCC1N2C(=O)Nc1ccc(Cl)cc1 (configuration not stated),36*,-12,2,0%,-73*,0
CN(C)CCCN(Cc1ccccc1)C(=S)Nc1cccc(C(F)(F)F)c1,23,-5,1,-4%,2,-2
